Results on eight sequences are retold here after publication PMC7862700, “An all-to-all approach to the identification of sequence-specific readers for epigenetic DNA modifications on cytosine”.

What all share (test): DAPPL (digital affinity profiling via proximity ligation, sequencing); 10 mM Tris-HCl pH 7.5, 50 mM NaCl, 1 mM DTT, 4% glycerol, room temperature, 30 min; GST-TFs on glutathione beads, 16-mer random dsDNA library, 0.1% formaldehyde crosslink after washing; high values mean tight binding
One experiment has as its target T1, FEV (Homo sapiens, UniProt Q99581 1-238).
T1 sequence: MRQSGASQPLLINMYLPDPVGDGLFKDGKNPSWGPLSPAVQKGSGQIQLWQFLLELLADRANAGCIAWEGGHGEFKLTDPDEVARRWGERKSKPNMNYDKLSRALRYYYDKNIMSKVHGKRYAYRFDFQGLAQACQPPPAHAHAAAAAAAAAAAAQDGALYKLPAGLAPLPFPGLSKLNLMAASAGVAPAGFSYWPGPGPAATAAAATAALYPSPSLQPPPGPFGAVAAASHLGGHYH
Conditions: protein: recombinant; tags: N-terminal GST; dsDNA, one strand shown. A digest of the protocol: (§1)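 Human transcription factors fused to GST were expressed in yeast, captured on glutathione beads, given DNA barcodes and pooled with a GST-only negative control. Pools were incubated with 200 nmole of a 16-mer random double-stranded DNA library in Tris/NaCl/DTT/glycerol buffer at room temperature for 30 min. They were then washed, crosslinked with 0.1% formaldehyde, proximity-ligated (BsaI/T4 ligase, 1 h, 37 °C), PCR-amplified and sequenced on an Illumina NextSeq500. Binding signal is each 6-mer's read frequency for a factor divided by its frequency for the GST control.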

The target of a further experiment is ETV5 (Homo sapiens, UniProt P41161 1-510). The note with it: protein: recombinant; tags: N-terminal GST; dsDNA, one strand shown. A digest of the protocol: as §1
Sequence of ETV5 (P41161 whole entry): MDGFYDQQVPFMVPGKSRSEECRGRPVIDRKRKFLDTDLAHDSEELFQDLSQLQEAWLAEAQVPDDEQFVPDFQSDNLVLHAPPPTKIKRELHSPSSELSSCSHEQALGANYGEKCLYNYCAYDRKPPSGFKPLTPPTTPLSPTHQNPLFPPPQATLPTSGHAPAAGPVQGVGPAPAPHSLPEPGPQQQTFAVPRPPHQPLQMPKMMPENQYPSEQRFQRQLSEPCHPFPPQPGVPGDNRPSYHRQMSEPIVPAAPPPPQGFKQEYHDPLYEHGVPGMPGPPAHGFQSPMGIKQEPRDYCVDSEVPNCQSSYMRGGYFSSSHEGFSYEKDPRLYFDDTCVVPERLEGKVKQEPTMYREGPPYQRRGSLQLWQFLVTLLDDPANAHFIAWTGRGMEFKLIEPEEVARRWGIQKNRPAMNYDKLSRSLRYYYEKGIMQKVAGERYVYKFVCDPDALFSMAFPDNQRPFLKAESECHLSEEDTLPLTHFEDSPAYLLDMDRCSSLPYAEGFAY
For another experiment, the target named is HSF1 (Homo sapiens, UniProt Q00613 1-529). Conditions: protein: recombinant; tags: N-terminal GST; chain copies: 3; dsDNA, one strand shown. Summed up:
as §1

The target in the next experiment is T2, SPIC (Homo sapiens, UniProt Q8N5J4 1-248).
T2 sequence: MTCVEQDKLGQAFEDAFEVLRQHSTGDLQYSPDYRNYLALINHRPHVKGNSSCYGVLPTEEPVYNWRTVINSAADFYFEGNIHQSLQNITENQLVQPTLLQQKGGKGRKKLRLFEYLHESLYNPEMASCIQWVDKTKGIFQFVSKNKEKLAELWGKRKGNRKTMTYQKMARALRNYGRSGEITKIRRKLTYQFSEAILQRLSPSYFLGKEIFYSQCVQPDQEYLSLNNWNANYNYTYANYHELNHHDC
The note with it: protein: recombinant; tags: N-terminal GST; dsDNA, one strand shown. A digest of the protocol: as §1

In the next experiment the target is ELF4 (Homo sapiens, UniProt Q99607 1-663). Conditions: protein: recombinant; tags: N-terminal GST; dsDNA, one strand shown. Summed up: as §1
Sequence of ELF4 (Q99607 whole entry): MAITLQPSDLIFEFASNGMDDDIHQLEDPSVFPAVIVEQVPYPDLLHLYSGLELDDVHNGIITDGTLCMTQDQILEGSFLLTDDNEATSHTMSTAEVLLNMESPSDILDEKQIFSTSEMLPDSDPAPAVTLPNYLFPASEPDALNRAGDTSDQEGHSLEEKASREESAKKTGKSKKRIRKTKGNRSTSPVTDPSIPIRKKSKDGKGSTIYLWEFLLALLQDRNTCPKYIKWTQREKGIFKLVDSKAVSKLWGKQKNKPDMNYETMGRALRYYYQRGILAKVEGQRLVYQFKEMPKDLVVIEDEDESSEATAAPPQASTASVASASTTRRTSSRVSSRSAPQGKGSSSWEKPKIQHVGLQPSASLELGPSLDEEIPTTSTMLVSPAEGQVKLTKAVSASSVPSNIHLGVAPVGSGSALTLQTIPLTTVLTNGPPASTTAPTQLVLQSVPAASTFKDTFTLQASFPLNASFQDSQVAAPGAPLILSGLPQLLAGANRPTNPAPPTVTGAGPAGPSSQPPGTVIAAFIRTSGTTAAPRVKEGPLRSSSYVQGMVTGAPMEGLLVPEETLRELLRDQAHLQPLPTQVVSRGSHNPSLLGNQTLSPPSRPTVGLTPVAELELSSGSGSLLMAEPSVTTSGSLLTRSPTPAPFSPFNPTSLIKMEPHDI
The target in a further experiment is T3, ELK4 (Homo sapiens, UniProt P28324-2 1-405).
T3 sequence: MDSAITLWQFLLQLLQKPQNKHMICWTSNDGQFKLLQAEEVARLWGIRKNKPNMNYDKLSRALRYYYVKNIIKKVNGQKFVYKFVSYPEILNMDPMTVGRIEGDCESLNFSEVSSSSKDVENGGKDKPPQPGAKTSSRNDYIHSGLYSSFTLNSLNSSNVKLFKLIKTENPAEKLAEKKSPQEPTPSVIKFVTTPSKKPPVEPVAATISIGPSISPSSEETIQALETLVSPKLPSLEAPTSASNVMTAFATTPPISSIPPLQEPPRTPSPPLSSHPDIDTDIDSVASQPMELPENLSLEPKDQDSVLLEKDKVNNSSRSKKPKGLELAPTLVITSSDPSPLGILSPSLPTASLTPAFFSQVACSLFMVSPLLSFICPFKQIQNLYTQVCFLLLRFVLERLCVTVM
Conditions: protein: recombinant; tags: N-terminal GST; dsDNA, one strand shown. A digest of the protocol:
as §1

The next experiment has as its target T4, ETV2 (Homo sapiens, UniProt O00321 1-342).
T4 sequence: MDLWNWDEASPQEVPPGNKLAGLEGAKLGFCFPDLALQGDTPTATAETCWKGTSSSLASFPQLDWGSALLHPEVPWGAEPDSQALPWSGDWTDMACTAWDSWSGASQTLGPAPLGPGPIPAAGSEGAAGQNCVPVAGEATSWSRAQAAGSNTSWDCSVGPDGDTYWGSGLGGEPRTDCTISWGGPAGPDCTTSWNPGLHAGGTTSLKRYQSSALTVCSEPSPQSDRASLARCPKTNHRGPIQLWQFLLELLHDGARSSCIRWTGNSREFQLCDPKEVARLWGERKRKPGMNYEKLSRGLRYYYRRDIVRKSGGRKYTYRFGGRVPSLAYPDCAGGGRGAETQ
Conditions: protein: recombinant; tags: N-terminal GST; dsDNA, one strand shown. A digest of the protocol:
as §1

A further experiment deals with T5, ELF3 (Homo sapiens, UniProt P78545 1-371).
T5 sequence: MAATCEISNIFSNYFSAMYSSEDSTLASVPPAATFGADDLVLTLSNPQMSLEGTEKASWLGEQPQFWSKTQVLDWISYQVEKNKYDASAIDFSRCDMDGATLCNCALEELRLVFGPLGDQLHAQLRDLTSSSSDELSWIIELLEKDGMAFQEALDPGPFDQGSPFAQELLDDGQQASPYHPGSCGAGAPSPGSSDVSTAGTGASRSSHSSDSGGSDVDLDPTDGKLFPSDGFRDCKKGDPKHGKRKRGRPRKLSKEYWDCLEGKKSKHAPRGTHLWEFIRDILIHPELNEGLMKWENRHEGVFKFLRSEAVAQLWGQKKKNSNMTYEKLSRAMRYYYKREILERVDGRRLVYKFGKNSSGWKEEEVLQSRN
Conditions: protein: recombinant; tags: N-terminal GST; dsDNA, one strand shown. Summed up:
as §1

The target of a further experiment is CRX (Homo sapiens, UniProt O43186 1-299). Conditions: protein: recombinant; tags: N-terminal GST; dsDNA, one strand shown. A digest of the protocol:
as §1

In a further experiment the target is ETV1 (Homo sapiens, UniProt P50549 1-477). Conditions: protein: recombinant; tags: N-terminal GST; dsDNA, one strand shown. A digest of the protocol:
as §1

Sequence of HSF1 (Q00613 whole entry): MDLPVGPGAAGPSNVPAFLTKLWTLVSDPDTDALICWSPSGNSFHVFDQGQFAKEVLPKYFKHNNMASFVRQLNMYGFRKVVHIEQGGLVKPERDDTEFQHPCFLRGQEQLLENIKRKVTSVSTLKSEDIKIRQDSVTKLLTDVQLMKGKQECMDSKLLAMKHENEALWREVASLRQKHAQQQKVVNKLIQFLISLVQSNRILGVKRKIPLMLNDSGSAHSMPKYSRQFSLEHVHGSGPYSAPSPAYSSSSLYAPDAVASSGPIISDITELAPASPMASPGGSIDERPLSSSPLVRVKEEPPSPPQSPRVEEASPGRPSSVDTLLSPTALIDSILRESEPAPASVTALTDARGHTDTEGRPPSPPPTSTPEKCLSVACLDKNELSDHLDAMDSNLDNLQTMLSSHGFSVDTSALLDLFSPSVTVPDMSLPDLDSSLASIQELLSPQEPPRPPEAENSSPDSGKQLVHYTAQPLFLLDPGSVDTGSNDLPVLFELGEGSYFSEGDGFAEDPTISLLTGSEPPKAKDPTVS
Sequence of CRX (O43186 whole entry): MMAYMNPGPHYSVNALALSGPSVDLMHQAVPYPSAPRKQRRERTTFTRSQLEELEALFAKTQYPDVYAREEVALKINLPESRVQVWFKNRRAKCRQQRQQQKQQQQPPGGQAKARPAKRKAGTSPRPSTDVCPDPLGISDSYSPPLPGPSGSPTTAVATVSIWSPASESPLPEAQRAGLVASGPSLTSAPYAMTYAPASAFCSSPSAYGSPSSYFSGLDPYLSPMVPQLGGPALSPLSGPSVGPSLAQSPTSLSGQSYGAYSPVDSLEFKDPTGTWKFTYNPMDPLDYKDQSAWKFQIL
Sequence of ETV1 (P50549 whole entry): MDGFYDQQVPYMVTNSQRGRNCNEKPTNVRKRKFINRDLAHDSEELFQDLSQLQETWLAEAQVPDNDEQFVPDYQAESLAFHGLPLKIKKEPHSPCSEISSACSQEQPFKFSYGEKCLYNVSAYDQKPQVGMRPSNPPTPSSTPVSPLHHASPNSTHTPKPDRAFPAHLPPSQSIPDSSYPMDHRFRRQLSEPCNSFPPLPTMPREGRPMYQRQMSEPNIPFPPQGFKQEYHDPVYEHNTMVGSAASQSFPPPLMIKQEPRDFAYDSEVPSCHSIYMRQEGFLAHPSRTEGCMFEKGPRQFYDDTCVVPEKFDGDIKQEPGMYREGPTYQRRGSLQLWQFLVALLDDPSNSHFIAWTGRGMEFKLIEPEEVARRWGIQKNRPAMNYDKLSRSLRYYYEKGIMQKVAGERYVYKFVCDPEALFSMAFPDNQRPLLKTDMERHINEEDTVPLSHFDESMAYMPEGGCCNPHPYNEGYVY

As for CTCCCC, the binding signal with FEV was 1.4 fold enrichment (6-mer frequency, TF over GST control); in the experiment with ETV5 it was 1.39 fold enrichment (6-mer frequency, TF over GST control); with HSF1 it was 1.14 fold enrichment (6-mer frequency, TF over GST control); with SPIC, 1.28 fold enrichment (6-mer frequency, TF over GST control); with ELF4, 1.42 fold enrichment (6-mer frequency, TF over GST control); with ELK4 it was 1.38 fold enrichment (6-mer frequency, TF over GST control). Further, the binding signal was 1.63 fold enrichment (6-mer frequency, TF over GST control) in the experiment with ETV2; 1.25 fold enrichment (6-mer frequency, TF over GST control) with ELF3; 1.19 fold enrichment (6-mer frequency, TF over GST control) in the experiment with CRX; 1.46 fold enrichment (6-mer frequency, TF over GST control) with ETV1.

Turning to TTCTCC, the binding signal was 1.63 fold enrichment (6-mer frequency, TF over GST control) with FEV; 1.49 fold enrichment (6-mer frequency, TF over GST control) with ETV5; 1.98 fold enrichment (6-mer frequency, TF over GST control) in the experiment with HSF1; 1.37 fold enrichment (6-mer frequency, TF over GST control) with SPIC; 1.51 fold enrichment (6-mer frequency, TF over GST control) in the experiment with ELF4; 1.63 fold enrichment (6-mer frequency, TF over GST control) with ELK4. Besides, the binding signal with ETV2 was 1.39 fold enrichment (6-mer frequency, TF over GST control); in the experiment with ELF3, 1.4 fold enrichment (6-mer frequency, TF over GST control); with CRX, 1.51 fold enrichment (6-mer frequency, TF over GST control); with ETV1, 1.45 fold enrichment (6-mer frequency, TF over GST control).

As for AACTTT, the binding signal was 1.18 fold enrichment (6-mer frequency, TF over GST control) with FEV; 1.19 fold enrichment (6-mer frequency, TF over GST control) in the experiment with ETV5; 1.68 fold enrichment (6-mer frequency, TF over GST control) in the experiment with HSF1; 1.45 fold enrichment (6-mer frequency, TF over GST control) with SPIC; 1.19 fold enrichment (6-mer frequency, TF over GST control) with ELF4; 1.32 fold enrichment (6-mer frequency, TF over GST control) in the experiment with ELK4. Moreover, the binding signal with ETV2 was 1.3 fold enrichment (6-mer frequency, TF over GST control); with ELF3, 1.33 fold enrichment (6-mer frequency, TF over GST control); with CRX, 1.27 fold enrichment (6-mer frequency, TF over GST control); with ETV1 it was 1.23 fold enrichment (6-mer frequency, TF over GST control).

As for CTACGG, the binding signal with FEV is 1.28 fold enrichment (6-mer frequency, TF over GST control); with ETV5, 1.21 fold enrichment (6-mer frequency, TF over GST control); with HSF1, 1.03 fold enrichment (6-mer frequency, TF over GST control); in the experiment with SPIC it was 1.08 fold enrichment (6-mer frequency, TF over GST control); with ELF4, 1.22 fold enrichment (6-mer frequency, TF over GST control); in the experiment with ELK4 it was 1.37 fold enrichment (6-mer frequency, TF over GST control). For the same sequence, the binding signal is 1.29 fold enrichment (6-mer frequency, TF over GST control) in the experiment with ETV2; 1.38 fold enrichment (6-mer frequency, TF over GST control) with ELF3; 1.08 fold enrichment (6-mer frequency, TF over GST control) with CRX; 1.34 fold enrichment (6-mer frequency, TF over GST control) in the experiment with ETV1.

In the case of AATTTC, the binding signal with FEV was 1.93 fold enrichment (6-mer frequency, TF over GST control); with ETV5, 1.8 fold enrichment (6-mer frequency, TF over GST control); in the experiment with HSF1, 1.89 fold enrichment (6-mer frequency, TF over GST control); with SPIC, 1.59 fold enrichment (6-mer frequency, TF over GST control); with ELF4, 1.61 fold enrichment (6-mer frequency, TF over GST control); with ELK4, 1.6 fold enrichment (6-mer frequency, TF over GST control). The binding signal in the experiment with ETV2 is 1.88 fold enrichment (6-mer frequency, TF over GST control); in the experiment with ELF3, 1.75 fold enrichment (6-mer frequency, TF over GST control); in the experiment with CRX, 1.49 fold enrichment (6-mer frequency, TF over GST control); with ETV1, 1.79 fold enrichment (6-mer frequency, TF over GST control).

GCTCCA: the binding signal in the experiment with FEV was 1.22 fold enrichment (6-mer frequency, TF over GST control); in the experiment with ETV5, 1.23 fold enrichment (6-mer frequency, TF over GST control); in the experiment with HSF1, 1.16 fold enrichment (6-mer frequency, TF over GST control); with SPIC, 1.08 fold enrichment (6-mer frequency, TF over GST control); in the experiment with ELF4, 1.22 fold enrichment (6-mer frequency, TF over GST control); with ELK4 it was 1.24 fold enrichment (6-mer frequency, TF over GST control). For the same sequence, the binding signal with ETV2 was 1.29 fold enrichment (6-mer frequency, TF over GST control); in the experiment with ELF3 it was 1.21 fold enrichment (6-mer frequency, TF over GST control); with CRX, 1.01 fold enrichment (6-mer frequency, TF over GST control); in the experiment with ETV1, 1.12 fold enrichment (6-mer frequency, TF over GST control).

For CTCTTA, the binding signal in the experiment with FEV is 1.34 fold enrichment (6-mer frequency, TF over GST control); with ETV5, 1.41 fold enrichment (6-mer frequency, TF over GST control); with HSF1, 1.52 fold enrichment (6-mer frequency, TF over GST control); with SPIC it was 1.4 fold enrichment (6-mer frequency, TF over GST control); in the experiment with ELF4, 1.32 fold enrichment (6-mer frequency, TF over GST control); in the experiment with ELK4 it was 1.34 fold enrichment (6-mer frequency, TF over GST control). The binding signal in the experiment with ETV2 was 1.49 fold enrichment (6-mer frequency, TF over GST control); with ELF3 it was 1.27 fold enrichment (6-mer frequency, TF over GST control); with CRX, 2.2 fold enrichment (6-mer frequency, TF over GST control); in the experiment with ETV1 it was 1.38 fold enrichment (6-mer frequency, TF over GST control).

As for GTATTT, the binding signal with FEV is 1.6 fold enrichment (6-mer frequency, TF over GST control); with ETV5 it was 1.59 fold enrichment (6-mer frequency, TF over GST control); in the experiment with HSF1, 1.5 fold enrichment (6-mer frequency, TF over GST control); with SPIC, 1.66 fold enrichment (6-mer frequency, TF over GST control); with ELF4, 1.59 fold enrichment (6-mer frequency, TF over GST control); with ELK4, 1.52 fold enrichment (6-mer frequency, TF over GST control). In addition, the binding signal in the experiment with ETV2 was 1.69 fold enrichment (6-mer frequency, TF over GST control); with ELF3 it was 1.39 fold enrichment (6-mer frequency, TF over GST control); with CRX, 1.73 fold enrichment (6-mer frequency, TF over GST control); with ETV1, 1.64 fold enrichment (6-mer frequency, TF over GST control).
